Pf apPOL block: Pf-apPOL DNA polymerase inhibition. AID 1794808. inhibition, % at 10 µM. 210,000 compounds, 0.25% hits. Recombinant Pf-apPOL, molecular beacon fluorescence, 1.5 h
mHTT-CaM PPI inh: inhibitors of human mutant huntingtin-calmodulin interaction; P42858; AlphaScreen His-mHTT/GST-CaM binding, luminescence; inhibition, % at 15 µM; 190,000 compounds, 3.6% hits; AID 1671202
Large screens that a line does not name were inactive; ! = not confirmed by another sample. The full list was thinned out, with hits kept by preference. Cut-off read from the data, not from the text of the source: active = inhibition above about 50%; inactive = the rest.

Cc1cc(/C=C2\C(=O)NC(=O)N(c3ccccc3)C2=O)c(C)n1-c1cccc([N+](=O)[O-])c1	mHTT-CaM PPI inh 59
CC(C)n1c(=O)c(N2CCN(C(=O)c3ccccc3)CC2)nc2ccncc21	none
Clc1ccc(Nc2nc(NCCCn3ccnc3)nc3nc[nH]c23)cc1	mHTT-CaM PPI inh 99
O=C(Nc1c2c(nn1-c1ccccc1)CSC2)c1ccco1	mHTT-CaM PPI inh 77.0
CSc1ccc(/C=C2\N=C(c3ccccc3F)OC2=O)cc1	none
CCOC(=O)Oc1c(Cl)cc2oc(=O)sc2c1Cl	mHTT-CaM PPI inh 77.0
CC(=O)C1=C(C)NC(SCC(=O)c2cccc([N+](=O)[O-])c2)=C(C#N)C1c1ccc(Cl)cc1 (stereo unspecified)	mHTT-CaM PPI inh 56
CC1=NN(C(=O)C(C)C)C(O)(c2ccc(Br)cc2)C1 (stereo unspecified)	none
CCc1ccc(C(=O)N2CCC(c3noc(-c4cccc(C)c4)n3)CC2)cc1	none
CCc1noc(C2CCCCN2C(=O)Cc2ccsc2)n1 (stereo unspecified)	none
CCOC(=O)N1CCN(CC(O)COc2cc(C)c(Cl)c(C)c2)CC1 (stereo unspecified)	none
NC(=O)C1CCN(C(=O)CN(c2ccccc2Cl)S(=O)(=O)c2ccccc2)CC1	none
Nc1cc2c(cc1[N+](=O)[O-])OCO2	none
O=C(Cn1ccc2ccccc21)N1CC(c2nc(-c3cccc(Cl)c3)no2)C1	mHTT-CaM PPI inh 60
O=C(NCc1ccc(N2CCOCC2)cc1)c1cc2cn(C3CC3)cc2s1	none
Cc1nc(-c2nnc(NC(=O)Cc3ccc4c(c3)OCO4)o2)cs1	none
O=C(CSc1ccc(-c2ccccn2)nn1)Nc1nc2ccccc2s1	mHTT-CaM PPI inh 89
O=C(c1ccc2c(c1)C1C=CCC1C(c1ccc([N+](=O)[O-])cc1)N2)N1CCOCC1 (stereo unspecified)	mHTT-CaM PPI inh 70.0
COc1ccccc1C1=N/C(=C\c2cccnc2)C(=O)O1	none
CCCCOC(=O)CN1C(=O)C(=Cc2ccc(OC)c(OC)c2)SC1=S	none
Cc1cc2n(n1)CCCN2C(=O)CCC(=O)NCc1ccc(OC(C)C)cc1	none
O=[N+]([O-])c1ccc(C2Nc3c(Cl)cccc3C3C=CCC32)cc1 (stereo unspecified)	none
CCC(Br)C(=O)Nc1cc(C)ccc1OC (stereo unspecified)	none
COc1cccc(C=C2Oc3c(ccc(O)c3CN3CCC(C)CC3)C2=O)c1OC	none
O=C(c1c(F)cccc1F)N1CCN(c2ccc(Cl)c(Cl)c2)CC1	none
Cc1cc2c(N3CCC(C(=O)Nc4ccc(C)c(F)c4)CC3)nccc2s1	none
Cc1ccc(NC(NC(=O)c2cccs2)C(=O)c2ccccc2)cc1 (stereo unspecified)	none
Cc1ccc(C)c(-c2csc(Nc3ccc(F)cc3)n2)c1	none
COc1ccc(OC)c(CN2CCc3nc(Nc4ccccc4OC)ncc3C2)c1	mHTT-CaM PPI inh 55.5
COc1ccc(N=Cc2ccc(Cl)cc2)cc1Cl	none
CCCC(=O)NC(c1ccccc1)c1ccccc1	none
COc1cc(OC)c(CNc2ccc3cn[nH]c3c2)cc1Br	mHTT-CaM PPI inh 55
O=C(CCC1CCCC1)N1CCC(Nc2cccnc2)C1 (stereo unspecified)	Pf apPOL block 67
CC(C)CC(C(=O)O)N1C(=O)C(=Cc2ccco2)SC1=S (stereo unspecified)	none
C[C@H](CCC(=O)OCc1cn(CC(=O)c2ccc(O)cc2)nn1)[C@H]1CC[C@H]2[C@@H]3CC[C@@H]4C[C@H](O)CC[C@]4(C)[C@H]3C[C@H](O)[C@]12C	none
CCOc1cccc2cc(C(N)=O)c(=NCc3ccccc3)oc12	none
CCC1=NN(C(=O)COc2ccccc2C)C(O)(C(F)(F)F)C1 (stereo unspecified)	none
COc1ccc(C2CCCN2C(=O)c2ccccc2F)cc1 (stereo unspecified)	none
Cc1ccccc1N=C1Nc2cc(Cl)c(Cl)cc2N[C@]12C[C@H]1CCCC(=O)N3CC[C@@H](C2)[C@@H]13	mHTT-CaM PPI inh 85.7
CNC(=O)c1cc(-c2cccc(OC)c2)nc2ccccc12	none
Oc1ccc(I)cc1C=Nc1cc(Cl)ccc1O	none
COC(=O)C(C#N)=C(C#N)c1ccc(Br)o1	Pf apPOL block 76.5 (no result: mHTT-CaM PPI inh)
CCC(C(=O)NC1CC(O)C(CO)C1)c1ccccc1 (stereo unspecified)	none
Cc1cccc(N=Cc2c(C)n(C)c3ccc([N+](=O)[O-])cc23)c1	none
CC1(C)S[C@@H]2[C@H](NC(=O)COc3ccccc3)C(=O)N2[C@H]1C(=O)OCc1cccc2cccnc12	mHTT-CaM PPI inh 51
CCc1ccc(NC(=O)c2ccc(-c3cncnc3)nc2)cc1	none
Cc1ccc(Cc2c(C)nc3nc(SCC(=O)NC4CC4)nn3c2C)cc1	none
Cc1c(CC(Cl)(Cl)Cl)c2c(n1-c1ccccc1[N+](=O)[O-])CCCC2=O	none
Cc1sc2nc(SCC(=O)c3ccc(O)c(O)c3)[nH]c(=O)c2c1C	mHTT-CaM PPI inh 68.0
CC(C)(C)NC(=O)Nc1ccc(N2CCCC2)c(C(=O)N2CCCC2)c1	none
COc1ccc(-c2cc3nc4c(c(=O)n3[nH]2)CN(C(C)=O)CC4)cc1	none
Cc1ccccc1-n1nc2c(c1NC(=O)C13CC4CC(CC(C4)C1)C3)CSC2	none
CC(O)(CNC(=O)C(=O)NCCC1=CCCCC1)C1CC1 (stereo unspecified)	none
Cc1nc2c(C(=O)NCc3ccccc3Cl)c[nH]n2c(=O)c1Cl	none
O=C(CN1C(=O)/C(=C/c2cccc(Cl)c2)Sc2ccccc21)NCCN1CCCCCC1	mHTT-CaM PPI inh 54.0
CC1CCCN(C(=O)COc2ccc(Cl)cc2)C1 (stereo unspecified)	none
Cc1cc(O)cc2c1C(=O)C(=Cc1cccs1)O2	none
NC(=O)c1c(NC(=O)c2ccco2)sc2c1CCC2	none
Cc1ccc(Nc2c([N+](=O)[O-])cc([N+](=O)[O-])c3cccnc23)cc1	mHTT-CaM PPI inh 51
COc1cccc(Oc2coc3cc(OC(=O)C=Cc4ccccc4)ccc3c2=O)c1	mHTT-CaM PPI inh 62
O=C1S/C(=C\c2ccc(O)cc2)C(=O)N1c1ccccc1	none
COc1ccc2c(c1)=CC(=Cc1[nH]c(SC(C)=O)nc1O)C(=O)N=2	mHTT-CaM PPI inh 100.0
CN(C)C(=O)c1ccc(-c2nnc(NCc3ccccc3)c3ccccc23)cc1	none
O=C(Nc1nnc(SCc2c(F)cccc2Cl)s1)c1cc(-c2ccco2)on1	Pf apPOL block 61
Cc1ccc(NCc2ccc([N+](=O)[O-])cc2)cc1C	mHTT-CaM PPI inh 60
COc1ccc(O)c(C2Oc3ccccc3C3CC(c4cccs4)=NN32)c1 (stereo unspecified)	none
COc1ccc(-c2[nH]nc3c2C(c2cc(Cl)c(O)c(OC)c2)C(C#N)=C(N)O3)cc1 (stereo unspecified)	none
COC(=O)c1ccc(Oc2coc3c4c(ccc3c2=O)OCN(Cc2ccc(OC)cc2)C4)cc1	none
CC(=O)Nc1c2c(nn1-c1cccc(C)c1C)CSC2	none
COc1ccc(CCNC(=O)C2c3ccccc3C(=O)N2C2CCCCCC2)cc1OC (stereo unspecified)	none
COc1cc(CNC2CCCCCC2)c([N+](=O)[O-])cc1OC	none
N/C(=N\OC(=O)c1ccc(Cl)cc1)c1ccncc1	none

Source: PubChem (University of Kansas High Throughput Screening Laboratory)
